The text below walks through data of PubChem BioAssay.

Molecules are shown by their SMILES. Calls of active or inactive are those of the source.

In one assay the target is Albumin (Bos taurus) (UniProt P02769). Kind of assay: bovine serum albumin binders on microarray, profiling panel, artefact control for SMM control protein annotation, biochemical, small-molecule microarray, Alexa647 label, 635/667 nm fluorescence (AID 1118).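 Note: score merges 667 nm emission intensity and signal-to-noise per printed compound spot.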 Conditions: BSA-A647 binding, fluorescence 635 nm, higher = more signal.
A short description of assay [1]: small-molecule microarray binders of probe aXIP, primary screen, biochemical, NeuroSMM set, 635/667 nm fluorescence (AID 1119).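 Note: probe is the protein aXip251-270 applied at 1 µg/mL to compound-printed slides; binding of probe to printed compounds measured as 667 nm fluorescence plus signal to noise.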 The conditions noted are these: higher = more signal, called active from +8 up or from −8 down.
Assay [2] is described as follows: small-molecule binders of probe aNOTCH3, primary screen, biochemical, small-molecule microarray, 635/667 nm fluorescence (AID 1120).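 Note: probe is a biotin-tagged antibody raised against NOTCH3 rather than NOTCH3 protein; score merges spot fluorescence near 667 nm with spot signal to noise.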 The conditions noted are these: higher = more signal.
Assay [3] in a line: small-molecule binders of probe aNOTCH2, primary screen, biochemical, small-molecule microarray, 635/667 nm fluorescence (AID 1121).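 Note: score merges feature fluorescence read at 667 nm with its signal to noise.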 The conditions noted are these: higher = more signal.
The target of assay [4] is Carbonic anhydrase 2 (Homo sapiens) (UniProt P00918). As to the kind of experiment: CAII small-molecule binders, profiling panel, biochemical, small-molecule microarray, Alexa647-labelled CAII (AID 1122). The conditions noted are these: CAII-A647 binding fluorescence, higher = more signal.
Assay [5] in a line: COS7 lysate on small-molecule microarray, probe aHis, 635 nm (AID 1123).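 Note: z-score combines 667nm fluorescence intensity with signal-to-noise per printed compound spot.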 The conditions noted are these: COS7 cell lysate, fluorescence, higher = more signal.
A short description of assay [6]: compound binding in COS7 lysate, probe aLAP1, primary screen, cell lysate, small-molecule microarray (AID 1124).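 Note: lysate comes from COS7 cells expressing LAP1 and is applied at 0.3 µg/mL; score merges spot fluorescence near 667 nm with signal-to-noise over triplicate slides.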 The conditions noted are these: probe aLAP1, fluorescence, higher = more signal.
For another assay, the system named is Sam68 (KHDRBS1). Kind of assay: Sam68 small-molecule binders, primary screen, biochemical, small-molecule microarray, 635 nm fluorescence (AID 1125).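 Note: score merges 667 nm channel intensity with signal to noise over triplicate slides.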 Conditions: small-molecule microarray binding, higher = more signal.
In assay [7] the test system is Chordin-like protein 2 (CHRDL2). As to the kind of experiment: CHRDL2 small-molecule binders, primary screen, biochemical, small-molecule microarray, 635 nm fluorescence (AID 1126).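 Note: printed compound slides probed with Chrdl2 protein at 4 µg/mL for 1 h at 4 C; score merges 667 nm emission intensity with signal to noise over three replicate slides.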 The conditions noted are these: small-molecule microarray binding, fluorescence 635 nm; higher = more signal.
For assay [8], the target named is Concanavalin-A (Canavalia ensiformis) (UniProt P02866). Kind of assay: ConA small-molecule binders, primary screen, artefact control for SMM control protein annotation, biochemical, small-molecule microarray, Alexa647 label, 635 nm (AID 1127).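 Note: z combines 667 nm emission intensity with signal-to-noise across three replicate slides.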 Conditions: ConA-A647 binding fluorescence, higher = more signal.
A short description of assay [9]: anti-His antibody binders, primary screen, artefact control for SMM control protein annotation, biochemical, small-molecule microarray, 635 nm fluorescence (AID 1128).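 Note: score merges feature fluorescence with signal-to-noise for each printed compound spot.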 The conditions noted are these: anti-His Alexa647 antibody binding, higher = more signal.
Assay [10] relates to Human papillomavirus type 1a E7 protein (residues 1-88). Kind of assay: HPV1a E7 small-molecule binders, primary screen, biochemical, small-molecule microarray, residues 1-88, 635 nm (AID 1129). The conditions noted are these: small-molecule microarray binding, fluorescence 635 nm; higher = more signal.
In assay [11] the target is Focal adhesion kinase 1 (Homo sapiens) (UniProt Q05397). As to the kind of experiment: small-molecule microarray binders of FAK, primary screen, biochemical, 635/667 nm fluorescence, BSA, DTT (AID 1130).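 Note: composite of spot emission at 667 nm and signal to noise over triplicate slides.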 The conditions noted are these: PTK2 binding, 635 nm fluorescence, higher = more signal.
Assay [12] concerns Fibrinogen (Alexa647-labelled). Kind of assay: fibrinogen binders on compound microarrays, profiling panel, artefact control for SMM control-protein annotation, biochemical, small-molecule microarray, 635/667 nm fluorescence (AID 1131).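 Note: z-score merges 667 nm fluorescence with per-spot signal-to-noise over triplicate slides.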 Conditions: fibrinogen-A647 binding fluorescence, higher = more signal.
In assay [13] the target is Follistatin (Homo sapiens) (UniProt P19883). As to the kind of experiment: follistatin binders on small-molecule microarrays, primary screen, biochemical, small-molecule microarray, 635/667 nm fluorescence (AID 1132). The conditions noted are these: FST binding, 635 nm fluorescence, higher = more signal.
In assay [14] the target is Fibroblast growth factor 2 (Homo sapiens) (UniProt P09038). As to the kind of experiment: FGF2 binders on small-molecule microarrays, primary screen, biochemical, small-molecule microarray, 635/667 nm fluorescence (AID 1133). Conditions: small-molecule microarray binding, FGF2, fluorescence 635/667; higher = more signal.
Assay [15] in a line: mitochondrial membrane potential change in A549 cells, profiling panel, cell-based, JC-1 fluorescence, basal, 24 h, 100 nL (AID 1138).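 Note: A549 lung adenocarcinoma cells under basal conditions with no added stimulus; test concentration not given here.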 Conditions: higher = more signal.
For the next assay, the system named is Lefty1. Kind of assay: Lefty1 binders on small-molecule microarrays, primary screen, biochemical, small-molecule microarray, 635/667 nm fluorescence (AID 1139). Conditions: small-molecule microarray binding, fluorescence 635/667; higher = more signal.
Assay [16] relates to wheat germ agglutinin (Triticum aestivum), Alexa647-labelled. As to the kind of experiment: wheat germ agglutinin binders on compound microarrays, profiling panel, artefact control for SMM control-protein annotation, biochemical, small-molecule microarray, 635/667 nm fluorescence (AID 1140).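 Note: score merges 667 nm feature emission with signal to noise over triplicate slides.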 Conditions: WGA-A647 binding, 635 nm fluorescence, higher = more signal.
Assay [17] has as its target Luciferin 4-monooxygenase (Photinus pyralis) (UniProt P08659). As to the kind of experiment: firefly luciferase enzyme inhibitors, primary screen, biochemical, luminescence, purified enzyme, 2006 set (AID 1141).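 Note: cell-free assay with purified firefly luciferase at 100 ng per well in PBS; test concentration not given here.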 The conditions noted are these: SteadyGlo luminescence, 30 min, higher = more signal, called active from +8 up or from −8 down.

Sequence of Luciferin 4-monooxygenase (Photinus pyralis) (P08659 whole entry, looked up): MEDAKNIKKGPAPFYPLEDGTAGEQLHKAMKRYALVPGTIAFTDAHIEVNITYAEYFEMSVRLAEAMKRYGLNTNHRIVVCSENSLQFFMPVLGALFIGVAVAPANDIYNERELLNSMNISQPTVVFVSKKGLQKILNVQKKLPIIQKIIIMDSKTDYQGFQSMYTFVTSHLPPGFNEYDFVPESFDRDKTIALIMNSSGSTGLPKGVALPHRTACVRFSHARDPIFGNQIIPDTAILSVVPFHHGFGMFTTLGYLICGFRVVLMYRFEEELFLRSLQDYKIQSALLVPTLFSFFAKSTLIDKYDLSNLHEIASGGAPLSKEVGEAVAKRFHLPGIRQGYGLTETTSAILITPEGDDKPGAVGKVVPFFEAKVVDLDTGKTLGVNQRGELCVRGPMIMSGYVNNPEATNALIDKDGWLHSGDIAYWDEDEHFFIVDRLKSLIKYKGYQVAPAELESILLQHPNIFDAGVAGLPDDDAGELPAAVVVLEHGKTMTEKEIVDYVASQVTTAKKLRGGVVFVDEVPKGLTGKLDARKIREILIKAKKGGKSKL
Sequence of Follistatin (Homo sapiens) (P19883 whole entry, looked up): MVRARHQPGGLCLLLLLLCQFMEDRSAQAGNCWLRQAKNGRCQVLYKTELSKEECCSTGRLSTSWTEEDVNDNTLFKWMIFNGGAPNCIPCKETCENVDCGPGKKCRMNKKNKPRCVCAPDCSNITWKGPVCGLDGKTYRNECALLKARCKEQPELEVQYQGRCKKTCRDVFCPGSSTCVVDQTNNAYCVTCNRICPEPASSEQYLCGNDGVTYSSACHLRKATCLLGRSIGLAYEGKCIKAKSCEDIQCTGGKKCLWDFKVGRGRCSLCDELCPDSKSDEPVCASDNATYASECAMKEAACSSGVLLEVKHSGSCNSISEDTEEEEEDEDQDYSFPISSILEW
Sequence of Fibroblast growth factor 2 (Homo sapiens) (P09038 whole entry, looked up): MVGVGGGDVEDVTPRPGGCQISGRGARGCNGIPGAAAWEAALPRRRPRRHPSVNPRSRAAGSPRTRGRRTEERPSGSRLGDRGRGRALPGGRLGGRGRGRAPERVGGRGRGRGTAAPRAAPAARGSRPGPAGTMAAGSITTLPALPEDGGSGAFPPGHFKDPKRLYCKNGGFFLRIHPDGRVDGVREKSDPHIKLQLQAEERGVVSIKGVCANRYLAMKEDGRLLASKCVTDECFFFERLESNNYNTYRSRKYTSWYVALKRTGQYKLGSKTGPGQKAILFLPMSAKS
Sequence of Concanavalin-A (Canavalia ensiformis) (P02866 whole entry, looked up): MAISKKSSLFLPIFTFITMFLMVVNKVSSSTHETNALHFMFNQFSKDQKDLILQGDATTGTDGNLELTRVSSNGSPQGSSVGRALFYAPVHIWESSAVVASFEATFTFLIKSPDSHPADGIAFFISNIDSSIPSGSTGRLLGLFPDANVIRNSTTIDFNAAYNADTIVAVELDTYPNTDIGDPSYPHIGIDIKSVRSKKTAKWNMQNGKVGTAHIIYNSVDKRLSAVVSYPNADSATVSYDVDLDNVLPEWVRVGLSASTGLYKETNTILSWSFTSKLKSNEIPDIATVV
Sequence of Focal adhesion kinase 1 (Homo sapiens) (Q05397 whole entry, looked up): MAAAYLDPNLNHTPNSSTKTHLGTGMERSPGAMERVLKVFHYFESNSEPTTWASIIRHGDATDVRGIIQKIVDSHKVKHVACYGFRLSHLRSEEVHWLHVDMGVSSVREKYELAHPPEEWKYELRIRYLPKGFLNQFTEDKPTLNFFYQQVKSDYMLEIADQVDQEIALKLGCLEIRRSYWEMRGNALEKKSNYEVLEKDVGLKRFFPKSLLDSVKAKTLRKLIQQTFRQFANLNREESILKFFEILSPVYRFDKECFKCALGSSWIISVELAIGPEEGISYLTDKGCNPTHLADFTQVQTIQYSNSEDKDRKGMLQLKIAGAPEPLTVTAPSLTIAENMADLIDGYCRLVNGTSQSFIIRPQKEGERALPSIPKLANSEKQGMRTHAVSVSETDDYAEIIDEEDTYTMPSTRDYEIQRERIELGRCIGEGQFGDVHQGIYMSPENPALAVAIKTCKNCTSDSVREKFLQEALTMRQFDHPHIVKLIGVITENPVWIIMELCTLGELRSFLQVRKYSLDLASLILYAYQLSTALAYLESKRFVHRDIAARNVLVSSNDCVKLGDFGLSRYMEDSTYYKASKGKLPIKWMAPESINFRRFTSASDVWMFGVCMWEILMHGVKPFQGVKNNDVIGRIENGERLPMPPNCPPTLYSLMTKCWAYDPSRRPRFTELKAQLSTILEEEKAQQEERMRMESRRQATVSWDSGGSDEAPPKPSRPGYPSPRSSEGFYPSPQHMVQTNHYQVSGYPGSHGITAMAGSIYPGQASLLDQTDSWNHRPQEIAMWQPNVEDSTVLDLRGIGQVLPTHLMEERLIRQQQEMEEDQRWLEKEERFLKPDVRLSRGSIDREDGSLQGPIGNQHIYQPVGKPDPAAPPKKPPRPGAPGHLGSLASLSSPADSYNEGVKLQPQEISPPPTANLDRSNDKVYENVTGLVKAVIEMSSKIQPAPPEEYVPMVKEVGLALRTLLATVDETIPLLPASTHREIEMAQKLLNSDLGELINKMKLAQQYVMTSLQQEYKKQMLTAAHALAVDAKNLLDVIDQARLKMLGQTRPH
Sequence of Albumin (Bos taurus) (P02769 whole entry, looked up): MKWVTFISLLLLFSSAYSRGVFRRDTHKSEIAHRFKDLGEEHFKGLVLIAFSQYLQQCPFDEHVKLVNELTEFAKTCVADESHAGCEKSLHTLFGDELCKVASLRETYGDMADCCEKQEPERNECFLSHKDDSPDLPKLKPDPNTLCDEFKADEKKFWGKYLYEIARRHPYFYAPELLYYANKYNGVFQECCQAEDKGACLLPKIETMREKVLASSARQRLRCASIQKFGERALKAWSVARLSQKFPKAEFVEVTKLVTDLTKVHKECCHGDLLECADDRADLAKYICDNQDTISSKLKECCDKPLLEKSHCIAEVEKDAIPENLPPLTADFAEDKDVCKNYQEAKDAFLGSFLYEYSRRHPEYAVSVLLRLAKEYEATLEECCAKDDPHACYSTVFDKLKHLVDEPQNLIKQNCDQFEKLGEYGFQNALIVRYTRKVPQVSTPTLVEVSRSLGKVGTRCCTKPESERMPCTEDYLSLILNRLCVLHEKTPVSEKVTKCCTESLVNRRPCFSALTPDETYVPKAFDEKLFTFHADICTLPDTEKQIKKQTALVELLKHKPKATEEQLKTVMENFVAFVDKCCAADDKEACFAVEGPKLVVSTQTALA

As to `CC#CC(=O)Oc1ccccc1C=CC(=O)OCC`, the composite z-score is -0.138 with Albumin (Bos taurus); 0.0035 in assay [2]; -0.118 in [3]; 0.358 in assay [4]; -0.0224 in assay [5]; -0.021 in assay [6]. Besides, the composite z-score is 0.82 in the assay with Sam68 (KHDRBS1); -0.0448 in [7]; 0.502 in assay [8]; 0.259 in [9]; 0.69 in [10]; -0.0142 in assay [11]. The composite z-score in assay [12] was -0.0002; in assay [13] it was 0.036; in assay [14] it was 0.524; in the assay on Lefty1 it was 0.51; in [16], 0.0601. Moreover, the composite Z-score in [1] is -0.263 (inactive). In addition, the z-score in assay [15] was -1.04; in assay [17] it was 1.51 (inactive).
With `CC(C)(C)OC(=O)CC[C@]1(C(=O)N2CCOCC2)N=C(c2ccc(OCCCO)cc2)O[C@H]1c1ccccc1N=[N+]=[N-]`, the composite z-score was found to be 0.55 in the assay with Albumin (Bos taurus); 0.133 in [2]; 0.119 in [3]; 0.743 in [4]; 2.36 in [5]; 0.947 in [6]. Moreover, the composite z-score with Sam68 (KHDRBS1) is 1.28; in assay [7] it was -0.135; in assay [8], 0.973; in assay [9], 2.82; in [10], 1.27; in assay [11], 0.566. Further, the composite z-score in assay [12] worked out at 0.946; in [13] it was 1.18; in [14], 0.449; in the assay with Lefty1 it was 0.146; in [16], 1.02. In addition, the composite Z-score in assay [1] was 0.103 (inactive). The z-score was 2.26 in assay [15] and -9.23 (active) in assay [17].
Take `NC(=O)N1C(=O)C2C(C1=O)C1C=C(c3ccc(CO)cc3)C2C(c2cccs2)N1Cc1cccc(OC(F)(F)F)c1` (stereo not given): the composite z-score is -0.137 with Albumin (Bos taurus); 0.111 in assay [2]; -0.0449 in assay [3]; 0.72 in assay [4]; 0.669 in assay [5]; 0.798 in assay [6]. Moreover, the composite z-score in the assay on Sam68 (KHDRBS1) is -0.882; in assay [7], 0.38; in assay [8], -0.0204; in [9] it was 1.16; in assay [10], 0.0253; in assay [11], 0.556. For the same molecule, the composite z-score in [12] is -0.0767; in assay [13] it was 0.704; in assay [14], -0.365; in the assay with Lefty1, 0.444; in assay [16] it was 0.949. For the same molecule, the composite Z-score in assay [1] was 0.29 (inactive). Also, the z-score is 1.22 in assay [15] and -2.17 (inactive) in assay [17].
Regarding `COc1cc(COC(C)=O)ccc1OC(C)=O`, the composite z-score with Albumin (Bos taurus) is -0.0355; in [2], 0.397; in assay [3] it was -0.0304; in [4] it was -0.171; in assay [5] it was 0.279; in [6] it was -0.184. Further, the composite z-score in the assay on Sam68 (KHDRBS1) was 0.624; in [7], 0.558; in [8], 0.733; in assay [9] it was -0.0364; in assay [10], 0.262; in assay [11], 0.661. For the same molecule, the composite z-score was 0.0038 in assay [12]; 0.512 in assay [13]; 0.102 in assay [14]; 0.45 in the assay on Lefty1; -0.155 in assay [16]. Further, in [1], the composite Z-score was -0.254 (inactive). The z-score in assay [15] was 1.47; in assay [17], -1.52 (inactive).
Take `O=C1OCCC/C=C\[C@H]2OC34C=CCN(Cc5ccccc5)C(=O)[C@H]3N(CCCO)C(=O)[C@@H]4C12` (stereo not given in full): the composite z-score is -0.937 with Albumin (Bos taurus); -0.327 in [2]; -0.104 in assay [3]; 0.948 in assay [4]; -0.861 in [5]; 1.59 in assay [6]. The composite z-score with Sam68 (KHDRBS1) was -0.374; in assay [7], -1.79; in assay [8], -1.53; in [9] it was -0.14; in assay [10], -0.496; in assay [11], -0.66. The composite z-score is -1.64 in assay [12]; -1.29 in assay [13]; -1.08 in [14]; -1.28 in the assay with Lefty1; -0.443 in assay [16]. The composite Z-score in [1] is 0.581 (inactive). The z-score was 1.26 in assay [15] and -1.26 (inactive) in assay [17].
